Experimental data from PubChem BioAssay (NCATS).
Records with an inconclusive call do not appear. Some compounds were tested as several samples or in several runs, with calls that do not always agree. Calls of active or inactive are those of the source. Calls follow the shape of the full dose curve. Numbered stars: 1 amine (or outer) side, 2 acyl side, 3 side chain; on linkers, the order of the positions; unused ones are H or OH. Bridge positions count the residues as written; N and C are the ends. Square brackets hold non-standard residues; d marks the D form. Peptide text beside a SMILES is read from it. I, II: the chains in the order shown. Actinocin(9to1) = Cc1c2oc3c(C)ccc(C(=O)[*:1])c3nc-2c(C(=O)[*:2])c(N)c1=O; NMeV = CN[C@H](C(=O)O)C(C)C; Sar = CNCC(=O)O

assay: Cytotoxicity counterscreen for inhibitors of SARS-CoV-2 cell entry (AID 1645845); details: cell viability (SARS-CoV-2 entry assay cells); series mostly up to 57.1 µM; activity change, negative = cytotoxicity: at the top concentration; also: nearly all actives have a fitted effect of over 50% in size; as to activity change, negative = cytotoxicity: % is scaled to controls: 0 for no effect and ±100 for the full control effect
In short: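 HEK293-ACE2 cells (Expi293F stably expressing human ACE2) seeded overnight, then compound for 1 h plus 48 h at 37C. Viability as ATP content by luminescence; normalized to wells with cells and media-only wells.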

Structure (SMILES) | outcome | Potency | activity change, negative = cytotoxicity
CC(CN1c2ccccc2Sc2ccccc21)N(C)C (stereo not drawn) | inactive |  | 
O=C1CC[C@@]2(O)[C@H]3Cc4ccc(O)c5c4[C@@]2(CCN3CC2CC2)[C@H]1O5 |  | inactive | 
N[C@@H](Cc1ccc(N(CCCl)CCCl)cc1)C(=O)O |  |  | -8.61% (inactive)
CCCc1cc(=O)[nH]c(=S)[nH]1 |  | inactive | 
Cc1cn([C@H]2C[C@H](N=[N+]=[N-])[C@@H](CO)O2)c(=O)[nH]c1=O |  |  | -11.1% (inactive)
COc1c(C)c2c(c(O)c1C/C=C(\C)CCC(=O)O)C(=O)OC2 |  |  | -22.2% (inactive)
COC(=O)Nc1nc2ccc(C(=O)c3cccs3)cc2[nH]1 |  |  | -41.8% (inactive)
C=C1C[C@@H]2[C@H](CC[C@]3(C)C(=O)CC[C@@H]23)[C@@]2(C)C=CC(=O)C=C12 |  | inactive | 
Cc1c2oc3c(C)ccc(C(=O)N[C@@H]4C(=O)N[C@H](C(C)C)C(=O)N5CCC[C@H]5C(=O)N(C)CC(=O)N(C)[C@@H](C(C)C)C(=O)O[C@@H]4C)c3nc-2c(C(=O)N[C@@H]2C(=O)N[C@H](C(C)C)C(=O)N3CCC[C@H]3C(=O)N(C)CC(=O)N(C)[C@@H](C(C)C)C(=O)O[C@@H]2C)c(N)c1=O (I: T[dV]P[Sar][NMeV] / II: T[dV]P[Sar][NMeV]; ester I:1-I:C, II:1-II:C; linker I:N-II:N via Actinocin(9to1)) |  |  | -19.7% (inactive)
COC(c1ccccc1)(c1ccccc1)[C@H](Oc1nc(C)cc(C)n1)C(=O)O |  | inactive | 
CC(C)(C)NCC(O)c1cc(Cl)c(N)c(Cl)c1 (stereo not drawn) | inactive |  | 
CN1CCC(=C2c3ccccc3C=Cc3ccccc32)CC1 |  | inactive | 
C=C(CC)C(=O)c1ccc(OCC(=O)O)c(Cl)c1Cl |  |  | -5.29% (inactive)
CC[C@]1(O)C[C@@H]2CN(CCc3c([nH]c4ccccc34)[C@@](C(=O)OC)(c3cc4c(cc3OC)N(C)[C@H]3[C@@](O)(C(=O)OC)[C@H](OC(C)=O)[C@]5(CC)C=CCN6CC[C@]43[C@@H]65)C2)C1 |  |  | -22.4% (inactive)
CC(C)(C)C(=O)OCOP(=O)(COCCn1cnc2c(N)ncnc21)OCOC(=O)C(C)(C)C |  | inactive | 
CCCC1CCCCN1 (stereo not drawn) | inactive |  | 
C=CCN1CC[C@]23c4c5ccc(O)c4O[C@H]2C(=O)CC[C@@]3(O)[C@H]1C5 | inactive |  | 
COc1c(C)c2c(c(O)c1C/C=C(\C)CCC(=O)OCCN1CCOCC1)C(=O)OC2 |  | inactive | 
CCc1c2c(nc3ccc(OC(=O)N4CCC(N5CCCCC5)CC4)cc13)-c1cc3c(c(=O)n1C2)COC(=O)[C@]3(O)CC |  |  | -12.7% (inactive)
CO[C@@H](C(=O)N1Cc2[nH]nc(NC(=O)c3ccc(N4CCN(C)CC4)cc3)c2C1)c1ccccc1 |  |  | -21.3% (inactive)
CCC1=C[C@@H]2CN(C1)Cc1c([nH]c3ccccc13)[C@@](C(=O)OC)(c1cc3c(cc1OC)N(C)[C@H]1[C@@](O)(C(=O)OC)[C@H](OC(C)=O)[C@]4(CC)C=CCN5CC[C@]31[C@@H]54)C2 |  |  | -35.3% (inactive)

assay: Primary qHTS to identify inhibitors of SARS-CoV-2 cell entry (AID 1645846); details: SARS-CoV-2 pseudovirus cell entry assay, luminescence; activity change, negative = inhibition: at 57.1 µM (top of the series) unless noted; series mostly up to 57.1 µM; also: nearly all actives have a fitted effect of over 45% in size; also: potency is read from the fitted curve at half-maximal effect
In short: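 Inhibition of spike-mediated entry was scored in human ACE2-transfected Expi293F cells. Particles were MLV-pseudotyped with Wuhan-Hu-1 S carrying a 19-aa C-terminal deletion; signal was luciferase after two days, scaled between spike PP and fusion-protein-free PP.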

Structure (SMILES) | activity change, negative = inhibition [%] | outcome | Potency
O=C1CC[C@@]2(O)[C@H]3Cc4ccc(O)c5c4[C@@]2(CCN3CC2CC2)[C@H]1O5 | -8.92 |  | 
CCCc1cc(=O)[nH]c(=S)[nH]1 | -37.3 | inactive | 
Oc1cc(Cl)ccc1Oc1ccc(Cl)cc1Cl |  |  | 25100 nM (active)
Cc1cn([C@H]2C[C@H](N=[N+]=[N-])[C@@H](CO)O2)c(=O)[nH]c1=O |  |  | 1000 nM (active)
COc1c(C)c2c(c(O)c1C/C=C(\C)CCC(=O)O)C(=O)OC2 |  |  | 1000 nM (active)
COC(=O)Nc1nc2ccc(C(=O)c3cccs3)cc2[nH]1 | -61.3 |  | 
Cc1c2oc3c(C)ccc(C(=O)N[C@@H]4C(=O)N[C@H](C(C)C)C(=O)N5CCC[C@H]5C(=O)N(C)CC(=O)N(C)[C@@H](C(C)C)C(=O)O[C@@H]4C)c3nc-2c(C(=O)N[C@@H]2C(=O)N[C@H](C(C)C)C(=O)N3CCC[C@H]3C(=O)N(C)CC(=O)N(C)[C@@H](C(C)C)C(=O)O[C@@H]2C)c(N)c1=O (I: T[dV]P[Sar][NMeV] / II: T[dV]P[Sar][NMeV]; ester I:1-I:C, II:1-II:C; linker I:N-II:N via Actinocin(9to1)) | -94.7 |  | 
COC(c1ccccc1)(c1ccccc1)[C@H](Oc1nc(C)cc(C)n1)C(=O)O | -34.8 | inactive | 
CC(C)(C)NCC(O)c1cc(Cl)c(N)c(Cl)c1 (stereo not drawn) | 0.184 |  | 
CN1CCC(=C2c3ccccc3C=Cc3ccccc32)CC1 | -24.8 |  | 
C=C(CC)C(=O)c1ccc(OCC(=O)O)c(Cl)c1Cl |  |  | 17800 nM (active)
CC[C@]1(O)C[C@@H]2CN(CCc3c([nH]c4ccccc34)[C@@](C(=O)OC)(c3cc4c(cc3OC)N(C)[C@H]3[C@@](O)(C(=O)OC)[C@H](OC(C)=O)[C@]5(CC)C=CCN6CC[C@]43[C@@H]65)C2)C1 | -82.9 |  | 
CC(C)(C)C(=O)OCOP(=O)(COCCn1cnc2c(N)ncnc21)OCOC(=O)C(C)(C)C | -90.1 |  | 
C=CCN1CC[C@]23c4c5ccc(O)c4O[C@H]2C(=O)CC[C@@]3(O)[C@H]1C5 | 2.17 |  | 
COc1c(C)c2c(c(O)c1C/C=C(\C)CCC(=O)OCCN1CCOCC1)C(=O)OC2 | -45.8 |  | 
CCc1c2c(nc3ccc(OC(=O)N4CCC(N5CCCCC5)CC4)cc13)-c1cc3c(c(=O)n1C2)COC(=O)[C@]3(O)CC | -95.5 |  | 891 nM (active)
CO[C@@H](C(=O)N1Cc2[nH]nc(NC(=O)c3ccc(N4CCN(C)CC4)cc3)c2C1)c1ccccc1 | -64.7 |  | 
CCC1=C[C@@H]2CN(C1)Cc1c([nH]c3ccccc13)[C@@](C(=O)OC)(c1cc3c(cc1OC)N(C)[C@H]1[C@@](O)(C(=O)OC)[C@H](OC(C)=O)[C@]4(CC)C=CCN5CC[C@]31[C@@H]54)C2 | -90.3 |  | 2820 nM (active)
